The entries come from a sample that favours hits as a whole.
Tb PYK inh: T. brucei pyruvate kinase inhibition | Q57TT1 | TbPYK enzyme, Kinase-Glo Plus ATP luminescence, 45 min | Potency, µM (highest dose often 76.8 µM), for inactives: top-dose activity, negative = inhibition, hits mostly inhibitors | actives 0.12% (n = 410,000) | AID 624173; further: potency means the concentration at half of the fitted maximal effect; on the % scale 0 is the no-effect control and ±100 the full control effect; nearly all actives have a fitted effect of over 50% in size
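Enzyme and substrate buffer are dispensed first and compound is pin-transferred. ADP at 130 uM final then starts the reaction, which runs 45 min at room temperature. Detection reagent is added for 10 min before luminescence is imaged.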
LmPK inh: blocks Leishmania mexicana pyruvate kinase activity. actives 0.37% (n = 290,000). Q27686. Potency, µM (highest dose often 57.5 µM), for inactives: top-dose activity change, negative = inhibition, hits mostly inhibitors. AID 1721. purified LmPK, Kinase-Glo ATP luminescence, 1 h; further: potency means the concentration at half of the fitted maximal effect; on the % scale 0 is the no-effect control and ±100 the full control effect
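In 50 mM imidazole pH 7.2 with 7 mM MgCl2, LmPK (0.1 nM) turned over PEP (0.5 mM) and ADP (0.1 mM) for 1 h at room temperature. Luciferase read-out of ATP.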
CHX counter: counter-screen hit for Shiga toxin inhibitors, cycloheximide; actives 12% (n = 300,000); cell reporter, cycloheximide protein synthesis inhibition counterscreen; max response, %; in the data active means max response mostly above about 13%, no sharp cut-off; inactive means mostly below about 14%; further: read at 38.3 µM for the half of the compounds with a filed dose; 0% is about no effect
RE007 growth inh: less growth of the S. pombe RE007 Vpr strain; actives 0.21% (n = 360,000); S. pombe RE007 Vpr strain, BacTiter-Glo ATP luminescence, 24 h; Potency, µM (doses to about 92.2 µM), for the others: at the top dose activity change, negative = less growth, usual class: inhibitors; active means well fitted falling curve with a large enough effect; inconclusive means small, poorly fitted or top-dose-only effect; inactive means no such curve, though single readings can be large or run the other way; further: potency means the concentration at half of the fitted maximal effect; on the % scale 0 is the no-effect control and ±100 the full control effect; nearly all actives have a fitted effect of over 50% in size
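Fission yeast strain RE007, carrying one chromosomally integrated HIV-1 vpr copy, was seeded at OD 0.01 in PMG+AL medium with 23 nL pinned compound. After 24 h at 30 °C and 99% humidity, viability was read by BacTiter-Glo luminescence.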
Shiga inhibitor: inhibitors of Shiga toxin in Vero cells. Vero cells, Shiga toxin protein synthesis inhibition reporter. inhibition, % at 38.7 µM. actives 9.2% (n = 290,000); in the data active means inhibition mostly above about 28%, no sharp cut-off; inactive means mostly below about 43%; further: 0% is about no effect
FBPA Giardia inh: blocks Giardia fructose-bisphosphate aldolase activity. A8B2U2. purified Giardia FBPA. Potency, µM (doses to about 59.6 µM), for the others: at the highest dose activity, negative = inhibition, usual class: inhibitors. actives 0.71% (n = 290,000); further: potency means the concentration at half of the fitted maximal effect; on the % scale 0 is the no-effect control and ±100 the full control effect; nearly all actives have a fitted effect of over 55% in size
Target sequence (A8B2U2 whole entry, looked up): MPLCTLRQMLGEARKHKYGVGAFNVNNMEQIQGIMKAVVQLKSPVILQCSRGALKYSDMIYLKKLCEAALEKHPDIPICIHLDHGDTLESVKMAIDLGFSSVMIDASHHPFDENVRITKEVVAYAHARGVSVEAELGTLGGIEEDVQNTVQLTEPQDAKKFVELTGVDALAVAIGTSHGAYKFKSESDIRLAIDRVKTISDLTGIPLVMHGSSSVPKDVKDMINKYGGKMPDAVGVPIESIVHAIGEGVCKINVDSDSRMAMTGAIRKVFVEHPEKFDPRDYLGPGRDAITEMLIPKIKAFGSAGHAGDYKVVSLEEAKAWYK
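40 nM FBPA preincubated 10 min at RT with compound (up to 57.5 uM final), then substrate plus GAPDH/TPI/NAD/arsenate coupling and diaphorase/resazurin added. Fluorescence read after 20 min at RT, 525/598 nm.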
* marks the source's active call; other numbers are inactive results; ? = inconclusive; nt = no result given; [ ] = remark or other dose. Unless noted, the call rests on the fitted dose curve; in most records, active means well fitted curve in the direction sought with a large enough effect; inconclusive means small, poorly fitted or top-dose-only effect, or another doubt; inactive means no such curve, though single readings can be large; an effect the other way counts as inactive or inconclusive.

SMILES | Tb PYK inh | LmPK inh | CHX counter | RE007 growth inh | Shiga inhibitor | FBPA Giardia inh
CCn1c(Oc2ccc(F)cc2F)nc2c1c(=O)n(C)c(=O)n2C | 2% | nt | nt | nt | nt | nt
Cc1cccc(N2CCN(CCCNc3ncnc4onc(-c5ccc(Cl)cc5)c34)CC2C)c1 (configuration not stated) | -5% | nt | nt | nt | nt | nt
CC(=O)Nc1ccc(-c2cc3ccccc3o2)cc1 | -1% | 1% | 43* | 35% | 105* | 9%
O=C(CSc1ncccn1)n1c2c(c3ccccc31)CCCC2 | -3% | -5% | 33* | 11% | 52* | -19%
CC1CCN(C(=O)c2cc3c(=O)n4ccccc4nc3s2)CC1 | 0% | -5% | 26 | 0% | 83* | -2%
CCCCNC(=O)CSc1nc2nc(C)c(Cc3ccccc3C)c(C)n2n1 | -7% | nt | nt | nt | nt | nt
Cc1ccc(NC(=O)Cn2c(=S)[nH]c3ccccc32)cc1 | -26% | -13% | 22* | 0% | 42 | 1%
C=CCN1C(=O)/C(=C/c2ccc(OC(C)=O)c(OCC)c2[N+](=O)[O-])SC1=S | 4% | -12% | 27* | 5% | 103* | ?
COc1ccc(C)cc1NC(=O)C1COc2ccccc2O1 (configuration not stated) | 5% | 0% | 38* | -15% | 103* | -1%
COc1cccc(Cn2c(=O)n(-c3cc(C)cc(C)c3)c(=O)c3oc4ccccc4c32)c1 | 2% | nt | nt | nt | nt | nt
COc1ccc(Cl)cc1NC(=O)CSc1nnc2[nH]c(=O)cc(-c3ccccc3)n12 | -10% | nt | nt | nt | nt | nt
C=C1/C(=C\C=C2/CCC[C@@]3(C)[C@@H]([C@H](C)OCCC(C)(C)O)CC[C@@H]23)C[C@@H](O)C[C@@H]1O | 3% | nt | nt | nt | nt | nt
CN(C)c1ccc(/C=N/NC(=O)c2ccc3c(c2)OCCO3)cc1 | -6% | -8% | 34* | 14% | 48* | 4%
COc1ccccc1CNC(=O)c1sccc1C | 0% | 5% | 6 | 3% | 35 | -4%
COc1ccc(C(=O)n2c(SC)nc3cc4c(cc32)OCCO4)cc1 | -1% | 3% | 49* | 11% | 52* | 0%
Cc1cccc(N=C2NN=C(c3ccccc3F)CS2)c1C | -5% | 2% | 34* | 9% | 51* | 3%
O=C(/C=C/c1c(Cl)nc2ccccn12)Nc1ccc(F)cc1 | 2% | 0% | 15* | 8% | 12 | -3%
CCOc1ccccc1NC(=S)N1CCN(c2nc(-c3cccc(OC)c3)cs2)CC1 | 3% | 4% | 13 | 12% | 47 | 2%
COC(c1ccccc1)c1nnc(CCC(=O)N(C)CCOc2ccccc2)o1 (configuration not stated) | 4% | -1% | 28* | 13% | 59* | 5%
COc1cc(N)ccc1-c1cc2ccccc2oc1=O | 2% | -1% | 10 | -4% | 27 | 1%
CCOc1ccccc1CNC(=O)c1ccc2nc(Cc3ccc(OC)cc3)oc2c1 | -6% | nt | nt | nt | nt | nt
Cc1ccc2c(c1)c(N=Nc1cccc(C(=O)O)c1)c(O)n2C | -2% | 9% | 16* | 17% | 60* | ?
CCC(=O)Nc1ccc(O)cc1 | 0% | nt | nt | nt | nt | nt
Cc1cc2c(nc1C)CCCN2CC(O)CN1CCCc2nc(C)c(C)cc21 | nt | nt | nt | nt | nt | -5%[12.9 µM]
CC(OC(=O)c1ccc2ccccc2c1)C(=O)N(C)Cc1ccccc1 (configuration not stated) | 7% | nt | nt | -5% | nt | nt
SMILES | Tb PYK inh | LmPK inh | CHX counter | RE007 growth inh | Shiga inhibitor | FBPA Giardia inh
Cc1ccc2nc(NC(=O)Cn3cc4c(n3)CCCCC4)sc2c1 | -1% | -12% | 16* | 2% | 30 | ?
C[C@@]12CCC[C@H]1[C@@H]1CC[C@H]3C[C@@H](O)CC[C@]3(C)[C@H]1CC2 | -6% | nt | nt | nt | nt | nt
CC1CCN(C(=O)Cn2nnc(-c3ccccc3)n2)CC1 | -12% | -8% | 30* | -8% | 83* | 8%
CC1CCN(C(=O)CNC(=O)Cc2ccccc2)CC1 | -6% | 0% | 23* | 12% | 30* | 1%
Cn1cc(S(=O)(=O)N2CCCCCC2)cc1C(=O)N1CCN(c2ccc(Cl)cc2)CC1 | 1% | nt | nt | nt | nt | nt
COc1cc(C2CC(=O)Nc3cc4c(cc32)OCCO4)cc(Br)c1OC (configuration not stated) | 1% | nt | nt | nt | nt | nt
Cc1cccc(NC(=O)CSc2nsc(SCC(=O)Nc3cccc(C)c3)c2C#N)c1 | -3% | 2% | 12* | 24% | 12 | 5%
O=C(Nc1ccc2c(c1)OCO2)C1CC(c2ccccc2Cl)=NO1 (configuration not stated) | 0% | -1% | 20 | -20% | 48* | -1%
CN(C(=O)CSc1nc2c(c(=O)[nH]1)CCCC2)c1ccccc1 | 1% | nt | nt | nt | nt | nt
Cc1cc(C)c(NC(=O)c2cc(=O)c3ccccc3o2)c(C)c1 | -4% | 2% | -2 | -5% | -6 | 1%
Cc1occc1C(=O)NNC(=O)COc1ccc(Br)cc1Br | 0% | -5% | 14 | -8% | 50* | 0%
CN(C(=O)c1ccc2c(c1)CCN2S(C)(=O)=O)c1ccccc1 | -6% | 0% | -3 | -16% | 10 | 2%
CC(OC(=O)c1cc(=O)[nH]c2ccccc12)c1ccccc1 (configuration not stated) | -1% | 1% | 32* | -12% | 70* | 3%
CCc1ccccc1NC(=O)c1cc(-c2cccs2)on1 | -6% | 0% | 17* | -12% | 38 | -1%
Cc1ccc(NC(=O)COc2ccc(Br)cc2C)cc1 | 5% | -3% | 70* | -18% | 91* | 1%
CSc1ncccc1C(=O)OCc1c(F)cccc1Cl | 2% | 5% | 21* | -5% | 91* | 4%

Assay outcomes (PubChem)
